About 79,000 compounds went through this panel and 15% of them were active in at least one assay; those are over-represented in the sample as a whole. Active and inactive are the calls of the source. Cut-off read from the data, not from the text of the source: active = growth inhibition above about 70%; inactive = the rest.
Columns and labels:
[1] = NCI Yeast Anticancer Drug Screen. Data for the rad52 strain (AID 147);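 note: 0% = growth of vehicle-treated control cultures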; conditions: S. cerevisiae rad52 mutant growth inhibition, stronger effect = higher value
How it was run: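 Genetically altered yeast (DNA damage repair defect) treated with compound; inhibition calculated relative to vehicle.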

[2] = NCI Yeast Anticancer Drug Screen. Data for the wt1 strain (AID 149);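 note: 0% = growth of vehicle-treated wt1 cultures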; conditions: S. cerevisiae wt1 strain (SPY 50644) growth inhibition, stronger effect = higher value
How it was run: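 Growth inhibition read against vehicle controls after compound exposure of the wt1 yeast strain.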

[3] = NCI Yeast Anticancer Drug Screen. Data for the mgt1 strain (AID 153); conditions: S. cerevisiae mgt1 mutant growth inhibition, stronger effect = higher value
How it was run: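 Read-out: yeast growth inhibition vs vehicle control. Strain mgt1, drawn from a panel altered in DNA damage repair or cell cycle control.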

[4] = NCI Yeast Anticancer Drug Screen. Data for the rad50 strain (AID 155);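 note: 0% = growth of vehicle-only cultures of the same strain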; conditions: S. cerevisiae rad50 strain growth inhibition, stronger effect = higher value
How it was run: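 Readout: growth inhibition relative to vehicle-treated cultures. Compound exposure was carried out in a genetically defined yeast strain deficient in DNA damage repair.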

[5] = NCI Yeast Anticancer Drug Screen. Data for the mec2-1 strain (AID 157); conditions: S. cerevisiae mec2-1 strain, stronger effect = higher value
How it was run: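 Cells of the genetically defined mec2-1 yeast strain are incubated with test compound. Inhibition of growth is calculated against vehicle-treated controls.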

[6] = NCI Yeast Anticancer Drug Screen. Data for the rad14 strain (AID 159);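 note: 0% = growth of vehicle-treated control cultures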; conditions: S. cerevisiae rad14 strain growth inhibition, stronger effect = higher value
How it was run: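 Growth inhibition vs vehicle controls; genetically altered yeast strain (DNA damage repair defect) treated with test compounds.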

[7] = NCI Yeast Anticancer Drug Screen. Data for the sgs1 mgt1 strain (AID 161);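 note: 0% = growth of cultures given vehicle only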; conditions: S. cerevisiae sgs1 mgt1 strain, stronger effect = higher value
How it was run: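 Genetically altered yeast, compound exposure, growth inhibition relative to vehicle.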

[8] = NCI Yeast Anticancer Drug Screen. Data for the CLN2oe strain (AID 163);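 note: 0% = growth of vehicle-only control cultures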; conditions: S. cerevisiae CLN2oe strain, stronger effect = higher value
How it was run: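 Strain altered in cell-cycle control, incubated with compound; growth compared to solvent-treated controls.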

[9] = NCI Yeast Anticancer Drug Screen. Data for the cln2 rad14 strain (AID 165);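 note: 0% = growth equal to vehicle treated cultures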; conditions: S. cerevisiae cln2 rad14 strain, stronger effect = higher value
How it was run: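 The screen exposed genetically defined yeast (cln2 rad14) to test compounds and scored growth inhibition relative to vehicle-treated controls.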

[10] = NCI Yeast Anticancer Drug Screen. Data for the bub3 strain (AID 167); conditions: S. cerevisiae bub3 mutant strain, stronger effect = higher value
How it was run: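 Readout: yeast growth inhibition, expressed relative to vehicle-only wells. The test organism is a mutant strain from a panel with lesions in DNA repair or checkpoint genes.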

[11] = NCI Yeast Anticancer Drug Screen. Data for the wt2 strain (AID 169);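 note: 0% = growth of vehicle-treated yeast cultures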; conditions: S. cerevisiae wt2 strain growth inhibition, stronger effect = higher value
How it was run: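 Steps: yeast strain treated with compound; growth recorded; inhibition calculated relative to cultures given vehicle alone.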

[12] = NCI Yeast Anticancer Drug Screen. Data for the mlh1 strain (AID 171);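 note: 0% = growth of vehicle-treated control cultures of the same strain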; conditions: S. cerevisiae mlh1 strain growth inhibition, stronger effect = higher value
How it was run: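 Yeast screen: mutant strain plus compound, growth scored against vehicle control wells.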

[13] = NCI Yeast Anticancer Drug Screen. Data for the sgs1 strain (AID 173);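 note: 0% = growth of vehicle-only control cultures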; conditions: S. cerevisiae sgs1 mutant, stronger effect = higher value
How it was run: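 Inhibition of yeast growth served as the measure. The mutant strain was treated with each compound, and growth was normalised to cultures receiving vehicle alone.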

[14] = NCI Yeast Anticancer Drug Screen. Data for the mlh1 rad18 strain (AID 175); conditions: S. cerevisiae mlh1 rad18 strain growth inhibition, stronger effect = higher value
How it was run: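 Compound-treated yeast growth, normalised to vehicle controls. Strain bears defined DNA repair mutations.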

[15] = NCI Yeast Anticancer Drug Screen. Data for the rad18 strain (AID 177); conditions: S. cerevisiae rad18 mutant growth inhibition, stronger effect = higher value
How it was run: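 Inhibition values reflect reduced yeast growth compared with vehicle-treated controls, using a strain engineered with a DNA damage repair defect.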

[16] = at 5.0 µM (retest, dose inferred, filed as 0.5)
[17] = at 50.0 µM (retest, dose inferred, filed as 5.0)

Measured: growth inhibition

Cc1cc(N=Nc2ccc(S(=O)(=O)[O-])cc2)cc(C(=O)[O-])c1[O-].NC1CCCCC1N.[Na+].[Pt+4]
inactive: [1]; at 1.2 µM 6% | [1]; at 3.7 µM 33% | [2]; at 1.2 µM 3% | [2]; at 3.7 µM 44% | [3]; at 1.2 µM 34% | [3]; at 3.7 µM 66% | [4]; at 1.2 µM -23% | [4]; [16] 20% | [5]; at 1.2 µM 9% | [5]; [16] 32% | [6]; at 1.2 µM -4% | [6]; at 3.7 µM 52% | [7]; [16] 68% | [8]; at 1.2 µM 5% | [8]; at 3.7 µM 21% | [9]; [16] 49% | [10]; at 1.2 µM -21% | [10]; at 3.7 µM 40% | [10]; [16] 50% | [11]; at 1.2 µM -2% | [12]; at 1.2 µM 7% | [12]; at 3.7 µM 66% | [13]; at 1.2 µM 21% | [13]; at 3.7 µM 63% | [14]; [16] 33% | [15]; at 1.2 µM -26% | [15]; at 3.7 µM 42%
active: [1]; at 11.0 µM 99% | [1]; at 33.0 µM 98% | [1]; at 100.0 µM 98% | [2]; at 11.0 µM 98% | [2]; at 33.0 µM 98% | [2]; at 100.0 µM 98% | [3]; at 11.0 µM 99% | [3]; at 33.0 µM 99% | [3]; at 100.0 µM 98% | [4]; at 3.7 µM 84% | [4]; at 11.0 µM 98% | [4]; at 33.0 µM 98% | [4]; [17] 98% | [4]; at 50.0 µM 87.7% | [4]; at 100.0 µM 98% | [5]; at 3.7 µM 77% | [5]; at 11.0 µM 99% | [5]; at 33.0 µM 99% | [5]; [17] 99% | [5]; at 50.0 µM 91.2% | [5]; at 100.0 µM 98% | [6]; at 11.0 µM 98% | [6]; at 33.0 µM 98% | [6]; at 100.0 µM 98% | [7]; [17] 99% | [7]; at 50.0 µM 92% | [8]; at 11.0 µM 95% | [8]; at 33.0 µM 99% | [8]; at 100.0 µM 98% | [9]; [17] 97% | [9]; at 50.0 µM 92% | [10]; at 11.0 µM 99% | [10]; at 33.0 µM 98% | [10]; [17] 98% | [10]; at 50.0 µM 90.2% | [10]; at 100.0 µM 98% | [11]; at 3.7 µM 93% | [11]; at 11.0 µM 98% | [11]; at 33.0 µM 98% | [11]; at 100.0 µM 97% | [12]; at 11.0 µM 99% | [12]; at 33.0 µM 99% | [12]; at 100.0 µM 98% | [13]; at 11.0 µM 99% | [13]; at 33.0 µM 99% | [13]; at 100.0 µM 99% | [14]; [17] 98% | [14]; at 50.0 µM 85.8% | [15]; at 11.0 µM 97% | [15]; at 33.0 µM 98% | [15]; at 100.0 µM 98%
